# Laboratory results: the OligoGym collection
# Legend:
# Test in all cases: pooled miR-30 sensor sort-seq; sequence = guide strand
# Conditions in all cases: shRNA
# LECT2 = biological target: LECT2
# LEFTY1 = biological target: LEFTY1
# LEKR1 = biological target: LEKR1
# LCN1 = biological target: LCN1
# LIPA = biological target: LIPA
# LONP1 = biological target: LONP1
# LRDD = biological target: LRDD
# LRRC15 = biological target: LRRC15
# LTA4H = biological target: LTA4H
# MAFG = biological target: MAFG
# MAD2L2 = biological target: MAD2L2
# MAF = biological target: MAF
# MACROD1 = biological target: MACROD1
# MAGEA2B = biological target: MAGEA2B
# MAMSTR = biological target: MAMSTR
# MALL = biological target: MALL
# MAGOHB = biological target: MAGOHB
# MAGOH = biological target: MAGOH
# Further: reference of the scale not given here.
sequence,measurement,setting,value
TCTCATTGGAAGACTTGCCAGC,sensor-assay potency score (higher = more potent),LECT2,-0.403
TCCATAGTCCCCAAGGTCCAGG,sensor-assay potency score (higher = more potent),LEFTY1,-1.98
TTTGAGCTGCAGCTGCCGCAGC,sensor-assay potency score (higher = more potent),LEFTY1,-0.825
ATGTAGAACATTTTGACACAAA,sensor-assay potency score (higher = more potent),LECT2,-1.54
TTCCAGATATTCGAACACCATT,sensor-assay potency score (higher = more potent),LECT2,-1.45
TATTCGAACACCATTATTGATA,sensor-assay potency score (higher = more potent),LECT2,-1.28
TATCTCCACATGTAAGTGCTTA,sensor-assay potency score (higher = more potent),LEFTY1,-0.789
TTTCACAGTCAGCTCTTCCTGT,sensor-assay potency score (higher = more potent),LEKR1,0.514
TCTCCGTGCTGAGTCCGCGGGC,sensor-assay potency score (higher = more potent),LCN1,-0.925
TGGTCCTTCACGTGCGACCTGA,sensor-assay potency score (higher = more potent),LCN1,-1.44
TATGCCAGGATAAACTTTCTGC,sensor-assay potency score (higher = more potent),LECT2,-0.251
TTGTTCTTGGGGTCTCTGCCCA,sensor-assay potency score (higher = more potent),LCN1,-0.515
TTCTGCTTCAATCTTCTCCTTC,sensor-assay potency score (higher = more potent),LEKR1,0.505
TTGCAATTTTGTTTCTTCCTTA,sensor-assay potency score (higher = more potent),LEKR1,0.537
TTCCAGGGTCGTGAGGGTCATG,sensor-assay potency score (higher = more potent),LCN1,-1.33
TTAGGTGAGGTAACTTGTCAGA,sensor-assay potency score (higher = more potent),LEFTY1,-0.87
TTAGATTCTTCAGTGTACCGAG,sensor-assay potency score (higher = more potent),LEKR1,0.595
TCTTTGAGCTGCAGCTGCCGCA,sensor-assay potency score (higher = more potent),LEFTY1,-1.36
TTTGAGCAGAGTACTGTCCACA,sensor-assay potency score (higher = more potent),LECT2,-0.808
TAGTCCCCAAGGTCCAGGGTGT,sensor-assay potency score (higher = more potent),LEFTY1,-1.02
TTGTATGCCAGGATAAACTTTC,sensor-assay potency score (higher = more potent),LECT2,-0.895
TCCTGAATCTCCTCGTCTGAGG,sensor-assay potency score (higher = more potent),LCN1,-2.03
TTGCTTTTCTTTCACAGTCAGC,sensor-assay potency score (higher = more potent),LEKR1,-1.35
TTATTGATAGCATTCTTGTTTT,sensor-assay potency score (higher = more potent),LECT2,-1.1
ATTCATCTCAGGGAACTCCCTG,sensor-assay potency score (higher = more potent),LCN1,-0.0672
TTACAAAGTCTTTATTATCTGG,sensor-assay potency score (higher = more potent),LEFTY1,-0.428
TAATGTAGAACATTTTGACACA,sensor-assay potency score (higher = more potent),LECT2,-0.673
TTGCTCTTCAAATTCAACCAAG,sensor-assay potency score (higher = more potent),LEKR1,-1.09
TGACACATCCTGAATCTCCTCG,sensor-assay potency score (higher = more potent),LCN1,1.02
TCATAAGCCAGGAAGCCCGGGG,sensor-assay potency score (higher = more potent),LEFTY1,-0.504
TTCTCGGCCCACTTCATCCCCT,sensor-assay potency score (higher = more potent),LEFTY1,-1.23
TGACCAGCTCCTCCATGTCGGC,sensor-assay potency score (higher = more potent),LEFTY1,-1.7
ATTATTGATAGCATTCTTGTTT,sensor-assay potency score (higher = more potent),LECT2,-0.52
TCCAACGCCAGGAACCTGCCGG,sensor-assay potency score (higher = more potent),LEFTY1,-1.04
TACTCTTTTCAGTTCATCCGAC,sensor-assay potency score (higher = more potent),LEKR1,0.07
TTAGATCTCTTGTAGCGCCTGT,sensor-assay potency score (higher = more potent),LEKR1,0.858
ATTGATAGCATTCTTGTTTTGA,sensor-assay potency score (higher = more potent),LECT2,-0.317
TAAACAATGACACATTGGGCTT,sensor-assay potency score (higher = more potent),LEFTY1,-1
TTTCCTTTGAATTAGATTCTTC,sensor-assay potency score (higher = more potent),LEKR1,0.113
TTGACACAAAAACCTCTTCCAG,sensor-assay potency score (higher = more potent),LECT2,-1.04
TTAACAAGCATTGTACTGTTAG,sensor-assay potency score (higher = more potent),LIPA,-0.745
TATTGTAAGGAAATGATGCTGC,sensor-assay potency score (higher = more potent),LIPA,0.625
TCGTCGATGAGGATCAGGGGGT,sensor-assay potency score (higher = more potent),LONP1,-0.954
AATCCTCTGAAGCATCTCCTGC,sensor-assay potency score (higher = more potent),LRDD,-1.15
TACAGGTCCAAGCTCAGCCGGT,sensor-assay potency score (higher = more potent),LRDD,-1.52
TTCTTGCAGCAGCAACAGCCGA,sensor-assay potency score (higher = more potent),LRRC15,-1.7
TTGGAGAGTGACTTGTCGCCTG,sensor-assay potency score (higher = more potent),LTA4H,0.145
TTGATTGAGAACATCAACCTTA,sensor-assay potency score (higher = more potent),LTA4H,0.904
TTCTATTATACTTTCTTCCCTT,sensor-assay potency score (higher = more potent),MAFG,-0.191
TTCCACGTAAAGCTGCATCTTT,sensor-assay potency score (higher = more potent),MAD2L2,-0.0388
TATACTGATTCAGCTCCGGGTG,sensor-assay potency score (higher = more potent),MAD2L2,-0.735
TGGATCTTCTCCATGTTGCGAG,sensor-assay potency score (higher = more potent),MAD2L2,-0.717
TTTTCTCGGAAGCCGCTGCTCA,sensor-assay potency score (higher = more potent),MAF,-0.816
TTATATATCACAAACATACACT,sensor-assay potency score (higher = more potent),MAFG,-0.989
TTTAGTGGTATCAGCCGGGGGT,sensor-assay potency score (higher = more potent),MAD2L2,-0.467
TTTCTCATTGAGCTGCTTGTCC,sensor-assay potency score (higher = more potent),MACROD1,-0.192
TCGAGCTCCAGCTTCATGCTGG,sensor-assay potency score (higher = more potent),MAFG,-0.0457
TTAGCAATAAATACTGCGCAGG,sensor-assay potency score (higher = more potent),MAFG,-0.418
TTGAGGTGGTCGACTTGCTGCA,sensor-assay potency score (higher = more potent),MAF,-0.511
TTTATCGGGGACACACTCTAGC,sensor-assay potency score (higher = more potent),MAFG,-0.0679
TTTACTATTGTGATGACGCTGG,sensor-assay potency score (higher = more potent),MAFG,0.761
TCCACATGAGACAACAGCGAGT,sensor-assay potency score (higher = more potent),MAD2L2,-1.88
AACTTCTCGTATTTCTCCTTGT,sensor-assay potency score (higher = more potent),MAF,-0.264
TATATAAAAACTAAACTCCAAC,sensor-assay potency score (higher = more potent),MAFG,-1.06
TCATTGAGCTGCTTGTCCTTTT,sensor-assay potency score (higher = more potent),MACROD1,-0.672
TCGACTTGCTGCAGCAGCTGGT,sensor-assay potency score (higher = more potent),MAF,-0.659
TTGTACTTCTTGCGTTTCTGGA,sensor-assay potency score (higher = more potent),MAD2L2,-0.29
TTTTAGTGGTATCAGCCGGGGG,sensor-assay potency score (higher = more potent),MAD2L2,-1.07
ATAATGTCTGATAACTCTGTGT,sensor-assay potency score (higher = more potent),MAFG,-0.547
TCCCTCTCGCGCACCAGCCTGG,sensor-assay potency score (higher = more potent),MAF,-1.61
TTTCTCCACATCATTCTTCTCC,sensor-assay potency score (higher = more potent),MAD2L2,-0.203
TTTATCCAAAATCACCACCACC,sensor-assay potency score (higher = more potent),MAD2L2,-1.44
TCATCCAGTAGTAGTCTTCCAG,sensor-assay potency score (higher = more potent),MAF,-0.918
TAGCCGGTCATCCAGTAGTAGT,sensor-assay potency score (higher = more potent),MAF,-1.7
TTTCAGGGTCCGCCTCTTCTGC,sensor-assay potency score (higher = more potent),MAF,-1.55
TATAATTAATTTAATAACTTTG,sensor-assay potency score (higher = more potent),MAFG,-0.864
TACTATTGTGATGACGCTGGTG,sensor-assay potency score (higher = more potent),MAFG,0.19
TCTTGCATGAGCAGCTTCCTGG,sensor-assay potency score (higher = more potent),MAGEA2B,-1.1
TTCAGCTCGCGCACAGACATGG,sensor-assay potency score (higher = more potent),MAF,-0.726
TTTCGCCTCCTTCCAGTCGGTG,sensor-assay potency score (higher = more potent),MACROD1,-1.53
TTTTTAGTGGTATCAGCCGGGG,sensor-assay potency score (higher = more potent),MAD2L2,-0.778
TGAGACAACAGCGAGTCTGAGC,sensor-assay potency score (higher = more potent),MAD2L2,-0.635
TAGATCTTTAATAACCTCCATC,sensor-assay potency score (higher = more potent),MAFG,-0.748
TTGCATGAGCAGCTTCCTGGGA,sensor-assay potency score (higher = more potent),MAGEA2B,-0.244
TTTAGCAATAAATACTGCGCAG,sensor-assay potency score (higher = more potent),MAFG,-0.617
TTGATGGTAGTCGAGAAGCTGG,sensor-assay potency score (higher = more potent),MAGEA2B,-0.963
TGCTGCACCCTCTTGAAGCGGC,sensor-assay potency score (higher = more potent),MAF,-0.694
TGTACTTCTTGCGTTTCTGGAA,sensor-assay potency score (higher = more potent),MAD2L2,-0.3
TCCAGAGTCAGAGCCGCTGAGC,sensor-assay potency score (higher = more potent),MAMSTR,-2
TTTCTCAGAAACAATCGTGGCA,sensor-assay potency score (higher = more potent),MALL,0.81
TTCTCAGAAACAATCGTGGCAT,sensor-assay potency score (higher = more potent),MALL,0.00713
AGTTTCTCAGAAACAATCGTGG,sensor-assay potency score (higher = more potent),MALL,-1.29
TCGGCTTGGGGGTCTGCCCTGG,sensor-assay potency score (higher = more potent),MAMSTR,-0.566
TTCTTTTGTAATTTCACTGTCA,sensor-assay potency score (higher = more potent),MAGOHB,0.267
TTGACCGAGCCCTGACGCCGGG,sensor-assay potency score (higher = more potent),MAMSTR,-1.2
TTAGGAAGCAACTGCGCCCTCC,sensor-assay potency score (higher = more potent),MAMSTR,-0.483
TACAGGATGCCAGTGGTCCCGT,sensor-assay potency score (higher = more potent),MALL,-0.996
TCTGATCATGACATCATTCTTG,sensor-assay potency score (higher = more potent),MAGOH,0.0716
TGCTGCGCTGGGCTTGACCGAG,sensor-assay potency score (higher = more potent),MAMSTR,-1.43
TTGTAAAATCCAAACAAGTAAG,sensor-assay potency score (higher = more potent),MALL,-1.62
AATTAATGTAGTAAATTCTTGG,sensor-assay potency score (higher = more potent),MALL,-0.359
AAACAAGTAAGACAACAGGAAC,sensor-assay potency score (higher = more potent),MALL,-1.63
TTGATTGACATCAATAAGGGAA,sensor-assay potency score (higher = more potent),MAGOH,0.101
TGCTGGAGTCAGATAAGTCAGC,sensor-assay potency score (higher = more potent),MAMSTR,-1.36
TAATAAAATACTCGTAAGCCTT,sensor-assay potency score (higher = more potent),MAGOH,-0.986
TTTCTGATCATCACATCATTTT,sensor-assay potency score (higher = more potent),MAGOHB,-1.65
TTGGCATATCTTAACTTCCCGT,sensor-assay potency score (higher = more potent),MAGOH,-0.899
TAAATGTCCAAACAAAGTGTGG,sensor-assay potency score (higher = more potent),MALL,-1.11
TAAGCCTTCTGGATCCTTGGAT,sensor-assay potency score (higher = more potent),MAGOH,0.401
TTCTTGTAATTGCTGTTGTTGG,sensor-assay potency score (higher = more potent),MAGOH,-1.26
TTCGAACTCCAGAAACTCGTGC,sensor-assay potency score (higher = more potent),MAGOHB,0.282
TTGTCTCCGATCCTGTGTCTGC,sensor-assay potency score (higher = more potent),MAMSTR,-0.79
TCTGAAGTTCCAACTTGTGTGG,sensor-assay potency score (higher = more potent),MAMSTR,-0.0798
TAAGACAACAGGAACATCAAGG,sensor-assay potency score (higher = more potent),MALL,-0.729
TTTTCTGATCATGACATCATTC,sensor-assay potency score (higher = more potent),MAGOH,-1.16
TGGAGTCAGATAAGTCAGCGGA,sensor-assay potency score (higher = more potent),MAMSTR,-0.63
TATCTTAACTTCCCGTCCGGTC,sensor-assay potency score (higher = more potent),MAGOH,-1.04
ATATCTTAACTTCCCGTCCGGT,sensor-assay potency score (higher = more potent),MAGOH,-0.615
TAGACTTGGTCCCCGACACTGG,sensor-assay potency score (higher = more potent),MAMSTR,-0.651
TCTTTTGTAAAATCCAAACAAG,sensor-assay potency score (higher = more potent),MALL,-1.37
